Measured values taken from PubChem BioAssay (NCI).
This is part of a sample that, as a whole, favours compounds with a hit. Of some 79,000 tested, about 15% had one in any assay. Values without a mark were called inactive. Calls of active or inactive are those of the source. No stated cut-off is given here; in the data, active means growth inhibition above about 70%; inactive means the rest.

Assay: NCI Yeast Anticancer Drug Screen. Data for the cln2 rad14 strain (AID 165);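 further: 0% = growth equal to vehicle treated cultures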
Settings: S. cerevisiae cln2 rad14 strain, at 50.0 µM, hits give high values
Method in brief: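 Growth inhibition, relative to vehicle-treated controls, is the read-out. The test organism is a yeast strain with defined genetic alterations, cln2 rad14.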

| SMILES | growth inhibition |
| --- | --- |
| O=C1C=C/C(=N/c2ccc(O)o2)c2ccccc21 | 8.4% |
| N#CCCCNc1ccccc1 | -4.9% |
| Cc1cccc(C(C)(C)C)c1NC(=O)C(=O)C(C(=O)/C=C\c1ccccc1)C1OC(=O)c2ccccc21 (stereo not given) | 30.4% |
| CC1(C)OCC(Cc2ccc3c(c2)OCO3)CO1 | -32.2% |
| CCOC(=O)N1CC(C)N(C(=O)OCC)CC1C (stereo not given) | -15.8% |
| CCc1ccc(NC(=O)CCC(=O)O)cc1 | -90.5% |
| Cc1ccc(N=Nc2c(N)ccc3ccccc23)cc1 | 84.2% (active) |
| CC(C)C1OCC(CO)([N+](=O)[O-])CO1 (stereo not given) | -54.5% |
| Cc1c(-c2ccc3c(c2)COC3)sc(N)c1C#N | 24.3% |
| COc1cc2c(OC)cc1CSCc1sc(C)c(c1Br)CSC2 | -26.6% |
| CC(C)c1ccc(OC(=O)Nc2c(Cl)cccc2Cl)cc1 | 5.6% |
| COc1ccc(NC(=O)COc2ccc(Cl)cc2Cl)cc1 | 36% |
| Cc1ccccc1C(=O)OCC(=O)c1ccc(-c2ccccc2)cc1 | -37.5% |
| Nc1n[n+](-c2ccc(Cl)cc2)no1 | 81.7% (active) |
| CCOC(=O)c1c(-c2ccc([N+](=O)[O-])cc2)c(/C=N\O)n(-c2ccccc2)c1C | -17% |
| CCCOC(=O)NC(C)C(=O)NC(CCC(=O)NC(CCCC(N)C(=O)O)C(=O)NC(C)C(=O)O)C(=O)O (stereo not given) | -9.25% |
| COc1ccc(-c2cc(-c3ccc(Cl)cc3)on2)cc1 | -35.8% |
| Cc1cc([N+](=O)[O-])c(C)c(Br)c1C | 4.65% |
| CCOC(=O)c1ccc(OC)c2[nH]c3c(c(=O)c12)C(=O)c1[nH]c2c(OC)ccc(C(=O)OCC)c2c(=O)c1C3=O | -17.9% |
| O=C1C2=C(Nc3ccccc3N2)OC1c1ccc2c(c1)OCO2 (stereo not given) | -7.9% |

| SMILES | growth inhibition |
| --- | --- |
| CC(=O)NNC(=S)N/C=C(\C#N)S(=O)(=O)c1ccc(C)cc1 | -61.3% |
| CS(=O)(=O)OCC1C2CCC(CC2)C1COS(C)(=O)=O (stereo not given) | -15.8% |
| N#C/C(=C\c1c[nH]c2ccccc12)c1ccc([N+](=O)[O-])cc1 | 3.45% |
| O=C(CC1C(=O)Nc2ccccc2S1=O)Nc1cccc(Cl)c1 (stereo not given) | 18.2% |
| NC(=O)Nc1nc(-c2ccccc2)no1 | -50.6% |
| CC(=O)Nc1c(C(N)=O)cnn1-c1ccccc1 | -0.2% |
| CC1=NC=C(O)c2ccccc2O1 | 15.6% |
| O=C(O)c1ccc(SSc2ccc(C(=O)O)cn2)nc1 | -8.5% |
| CC1(C)C2CCC13CS(=O)(=O)N1O[C@]13C(=O)O2 (stereo not given in full) | 15.1% |
| CC(=O)Oc1ccccc1C1CCCCC1 | 17.2% |
| Nc1nnc(Cc2cccc3ccccc23)o1 | -0.7% |
| Nc1nnnn1CCc1ccccc1 | -10.8% |
| O=C(COc1cc(Cl)ccc1Cl)NCc1ccc(Cl)cc1 | 10.1% |
| CC(NC(=O)N(C)C)NC(=O)N(C)C | -5.85% |
| CC(C)Sc1nc2ccc(NC(=O)/C=C/C(=O)O)cc2s1 | 14.1% |
| Cn1c(=O)c2c(nc(Br)n2CC(=O)c2ccc([N+](=O)[O-])cc2)n(C)c1=O | 18.9% |
| CCCCOC(=O)CNC(=O)c1ccc(C)c(OCc2ccccc2)c1[N+](=O)[O-] | -19.6% |
| COC(=O)/C=C(\C(=O)OC)c1cc(C)c2cc(C(C)C)ccc(C)c1-2 | 13.8% |
| CCOC(=O)c1cnc(SCc2ccccc2)[nH]c1=O | -3.7% |
| CCC(C#N)(c1ccccc1)N(CCc1ccccc1)C(=O)c1ccccc1 (stereo not given) | -20.9% |

Assay: NCI Yeast Anticancer Drug Screen. Data for the bub3 strain (AID 167)
Settings: S. cerevisiae bub3 mutant strain, at 50.0 µM, hits give high values
Method in brief: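 In this screen, a yeast mutant lacking normal mitotic checkpoint function is challenged with compound. Relative growth versus vehicle gives the inhibition value.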

| SMILES | growth inhibition |
| --- | --- |
| O=C1C=C/C(=N/c2ccc(O)o2)c2ccccc21 | 17.8% |
| N#CCCCNc1ccccc1 | -8.6% |
| Cc1cccc(C(C)(C)C)c1NC(=O)C(=O)C(C(=O)/C=C\c1ccccc1)C1OC(=O)c2ccccc21 (stereo not given) | 13.8% |
| CC1(C)OCC(Cc2ccc3c(c2)OCO3)CO1 | 22.5% |
| CCOC(=O)N1CC(C)N(C(=O)OCC)CC1C (stereo not given) | 33.8% |
| CCc1ccc(NC(=O)CCC(=O)O)cc1 | -4.9% |
| Cc1ccc(N=Nc2c(N)ccc3ccccc23)cc1 | 87% (active) |
| CC(C)C1OCC(CO)([N+](=O)[O-])CO1 (stereo not given) | 1.35% |
| Cc1c(-c2ccc3c(c2)COC3)sc(N)c1C#N | 47.8% |
| COc1cc2c(OC)cc1CSCc1sc(C)c(c1Br)CSC2 | 12.7% |
| CC(C)c1ccc(OC(=O)Nc2c(Cl)cccc2Cl)cc1 | 7.2% |
| COc1ccc(NC(=O)COc2ccc(Cl)cc2Cl)cc1 | 33% |
| Cc1ccccc1C(=O)OCC(=O)c1ccc(-c2ccccc2)cc1 | 14% |
| Nc1n[n+](-c2ccc(Cl)cc2)no1 | 82.8% (active) |
| CCOC(=O)c1c(-c2ccc([N+](=O)[O-])cc2)c(/C=N\O)n(-c2ccccc2)c1C | -1.95% |
| CCCOC(=O)NC(C)C(=O)NC(CCC(=O)NC(CCCC(N)C(=O)O)C(=O)NC(C)C(=O)O)C(=O)O (stereo not given) | 21.6% |
| COc1ccc(-c2cc(-c3ccc(Cl)cc3)on2)cc1 | 10.6% |
| Cc1cc([N+](=O)[O-])c(C)c(Br)c1C | -38.5% |
| CCOC(=O)c1ccc(OC)c2[nH]c3c(c(=O)c12)C(=O)c1[nH]c2c(OC)ccc(C(=O)OCC)c2c(=O)c1C3=O | -0.25% |
| O=C1C2=C(Nc3ccccc3N2)OC1c1ccc2c(c1)OCO2 (stereo not given) | -29.4% |

| SMILES | growth inhibition |
| --- | --- |
| CC(=O)NNC(=S)N/C=C(\C#N)S(=O)(=O)c1ccc(C)cc1 | -25.8% |
| CS(=O)(=O)OCC1C2CCC(CC2)C1COS(C)(=O)=O (stereo not given) | -13.2% |
| N#C/C(=C\c1c[nH]c2ccccc12)c1ccc([N+](=O)[O-])cc1 | -5.2% |
| O=C(CC1C(=O)Nc2ccccc2S1=O)Nc1cccc(Cl)c1 (stereo not given) | 10.1% |
| NC(=O)Nc1nc(-c2ccccc2)no1 | -6.75% |
| CC(=O)Nc1c(C(N)=O)cnn1-c1ccccc1 | 24.5% |
| CC1=NC=C(O)c2ccccc2O1 | 14.9% |
| O=C(O)c1ccc(SSc2ccc(C(=O)O)cn2)nc1 | 6.7% |
| CC1(C)C2CCC13CS(=O)(=O)N1O[C@]13C(=O)O2 (stereo not given in full) | -1.05% |
| CC(=O)Oc1ccccc1C1CCCCC1 | -11.9% |
| Nc1nnc(Cc2cccc3ccccc23)o1 | -15.6% |
| Nc1nnnn1CCc1ccccc1 | 4.4% |
| O=C(COc1cc(Cl)ccc1Cl)NCc1ccc(Cl)cc1 | 34.1% |
| CC(NC(=O)N(C)C)NC(=O)N(C)C | -0.9% |
| CC(C)Sc1nc2ccc(NC(=O)/C=C/C(=O)O)cc2s1 | 13.7% |
| Cn1c(=O)c2c(nc(Br)n2CC(=O)c2ccc([N+](=O)[O-])cc2)n(C)c1=O | 0.55% |
| CCCCOC(=O)CNC(=O)c1ccc(C)c(OCc2ccccc2)c1[N+](=O)[O-] | 20.9% |
| COC(=O)/C=C(\C(=O)OC)c1cc(C)c2cc(C(C)C)ccc(C)c1-2 | -7.5% |
| CCOC(=O)c1cnc(SCc2ccccc2)[nH]c1=O | -16.6% |
| CCC(C#N)(c1ccccc1)N(CCc1ccccc1)C(=O)c1ccccc1 (stereo not given) | -13.2% |
